Screening data as filed in PubChem BioAssay.
Only some compounds are listed: those with a hit (about 1.5% of all), similar ones and a draw of the others.
MenB inh – M. tuberculosis MenB inhibitors, primary screen, biochemical, absorbance. 1,4-dihydroxy-2-naphthoyl-CoA synthase (Mycobacterium tuberculosis (strain ATCC 25618 / …. MenB enzyme assay, absorbance read-out. inhibition, % (test concentration not listed). hit rate 0.43% among 100,000; in the data active = inhibition above about 21%, passing the limit was not always enough
MbtI inh – MbtI salicylate synthase inhibitors, primary screen, biochemical, fluorescence intensity; hit rate 0.89% among 100,000; P9WFX0; inhibition, % (concentration not given with the values); purified MbtI enzyme, fluorescence intensity read-out; in the data active = inhibition mostly above about 56%, no sharp cut-off; inactive = mostly below about 77%
PV pol inh – poliovirus RdRp elongation inhibitors, primary screen, biochemical, fluorescence polarization, total intensity | Genome polyprotein (Poliovirus type 1 (strain Mahoney)), P03300 | hit rate 0.66% among 150,000 | % elongation, % (compound at 16.7 µg/mL) | AID 588519, 2011 | poliovirus polymerase elongation; hits give low values; in the data active = % elongation below about 90%
* = called active by the depositor; . = no result given.

SMILES	MenB inh	MbtI inh	PV pol inh
CN(C)CCN1CCNCC1	34*	-1	103
c1ccc2c(c1)OCC(CSc1nc3ccccc3s1)O2 (stereo unspecified)	0	77	100
CC(C)(/C=N/N(Cc1ccccc1)c1ccccc1)CO	8	8	108
O=C(O)/C=C/C(=O)c1ccc(F)cc1	.	74*	43*
CC[C@H](C)[C@H](N)C(=O)N[C@@H](CC(N)=O)C(=O)N[C@@H](CC(C)C)C(=O)N[C@@H](CCCCN)C(=O)N[C@@H](C)C(=O)N[C@@H](CC(C)C)C(=O)N[C@@H](C)C(=O)N[C@@H](C)C(=O)N[C@@H](CC(C)C)C(=O)N[C@@H](C)C(=O)N[C@@H](CCCN)C(=O)N[C@@H](C)C(=O)N[C@@H](CC(C)C)C(=O)N[C@@H](CC(C)C)C(N)=O	-14	.	101
C/C(=C\C(=O)C(F)(F)F)NCc1ccc(S(N)(=O)=O)cc1	5	14	106
O=C(c1ccc(Nc2nc3ccccc3n3nnnc23)cc1)N1CCOCC1	-1	5	102
COc1ccc2c(c1)-c1nc(NC(=O)c3ccccc3Br)sc1CC2	-23	-4	103
O=C(NC(CC(=O)N1CCN(C(=O)c2ccco2)CC1)c1ccccc1)c1ccccc1Cl (stereo unspecified)	2	5	103
Cc1ccccc1N(C(=O)c1cccs1)c1nc2ccccc2s1	7	1	105
CCOc1ccc(S(=O)(=O)NCCO)cc1C	2	-6	103
CC1(C)Oc2ccc(C(=O)Nc3ccc4c(c3)CCC4)cc2NC1=O	-43	0	102
O=C(CSc1ncnc2c1cnn2-c1ccc(F)cc1)Nc1ccc2c(c1)OCO2	-24	3	103
CCOC(=O)CC1Sc2ccccc2N=C1SCC(=O)Nc1ccc(Cl)cc1Cl (stereo unspecified)	-54	96*	110
C=CCn1c(SCC(=O)Nc2cc(C)on2)nnc1C1COc2ccccc2O1 (stereo unspecified)	-12	-16	101
Cc1ccc(Cl)cc1N1CCN(C(=O)CCCCCn2c(=S)[nH]c3cc4c(cc3c2=O)OCO4)CC1	9	-17	102
O=c1c2ccccc2n2c(=S)[nH]nc2n1-c1ccccc1	-26	94*	89*
CCC(C)C(NC(N)=O)C(=O)Nc1cccc(Cl)c1 (stereo unspecified)	-26	-2	102
COc1c(Cl)cc(C(=O)N2N=N2)cc1Cl	-26	-1	99
Cc1cccc(NC(=O)C(Cc2ccccc2)N2Cc3ccccc3C2=O)n1 (stereo unspecified)	2	-19	102
Cc1cc(C)cc(NC(=O)/C=C\C(=O)O)c1	9	-2	99
Cc1ccccc1CSCc1nc2ccccc2c(=O)n1CC#N	-16	-9	104
Cc1c(C#N)c(NC(=O)COc2ccc(F)cc2Br)n(Cc2ccco2)c1C	-5	11	108
O=C1c2ccccc2C(=O)c2c1oc1c3c(ccc21)OCN(C1CCS(=O)(=O)C1)C3 (stereo unspecified)	-8	-5	87*
CNC(=O)NC(=O)CN1CCCc2cc(C)ccc21	-3	-5	104
SMILES	MenB inh	MbtI inh	PV pol inh
CSc1nnc2[nH]c(=O)cc(N)n12	5	12	101
C1CCN=C(Nc2nc3c(s2)CCCC3)CC1	-6	3	106
CCCCn1c(COc2ccc(OC)cc2)nc2cc(S(=O)(=O)N3CCOCC3)ccc21	-5	-1	106
CCOC(=O)c1nnn(-c2nonc2N)c1CN1CCSCC1	-12	.	106
COc1ccc(CCN2C(=O)C=CC2=O)cc1	.	93*	102
Cn1c(CNC(=O)C2CCCCC2)cc2cc(Cl)ccc21	23*	.	104
CC(C)CN(CC(C)C)c1nnc(N)s1	.	-12	.
CC1(C)N=C(c2ccccc2)C(=S)N1C(=O)c1ccccc1	-19	57*	98
COc1ccccc1N1CCN(C(=O)c2ccc[nH]c2=S)CC1	-36	81*	101
Cc1cc(P(=N)(N2CCOCC2)N2CCOCC2)c(C)n1-c1ccc(I)cc1	0	-8	100
O=C(N/N=C1/C(=O)c2cccc3cccc1c23)c1ccncc1	-32	3	89*
O=C(c1c(F)cccc1F)N1CCCC1	19	-4	102
CC1(C)Cc2c(c(N3CCNCC3)[nH]c(=S)c2C#N)CO1	-9	95*	102
O=C1C(Nc2ccccc2)=CC(=O)c2ncccc21	-7	3	82*
NC(=O)C1CCN(C(=O)c2ccc3c(=O)n4c(nc3c2)CCCC4)CC1	-7	-15	101
COC(=O)c1c(NC(=S)Nn2cnnc2)sc2c1CCC(C)C2 (stereo unspecified)	-15	85*	99
COc1ccc2c(c1)Cc1sc(NC(=O)c3ccc(OC)c(Br)c3)nc1-2	-3	-7	87*
CC(C)Oc1ccc(CNC(=O)c2cnc3sc(N4CCCCCC4)nn3c2=O)cc1	.	.	108
O=C(COC(=O)c1ccc(S(=O)(=O)C(F)F)cc1)c1ccc2c(c1)OCCO2	-8	-41	97
Cc1ccc(C2=Nn3c(nnc3C3CCCCC3)SC2C)cc1 (stereo unspecified)	-25	50	96
O=C(O)C1(c2ccccc2)CCC(Nc2ccccc2)C1 (stereo unspecified)	-5	.	69*
CCc1nn(CC(=O)NCc2ccc(C)cc2)c(=O)c2cc3occc3n12	.	.	72*
Fc1ccccc1Nc1nn(CN2CCCC2)c(=S)s1	12	93	96
